{
  "source": "PubChem BioAssay AID624481",
  "about": "(The Scripps Research Institute Molecular Screening Center, 2012)",
  "note": "Unmarked numbers belong to inactive results. The source made the active and inactive calls. Cut-off read from the data, not from the text of the source: active = inhibition above about 50%; inactive = the rest.",
  "data": [
    {"target": "Prolyl endopeptidase-like (Mus musculus) (UniProt Q8C167)", "sequence (Q8C167 whole entry, looked up)": "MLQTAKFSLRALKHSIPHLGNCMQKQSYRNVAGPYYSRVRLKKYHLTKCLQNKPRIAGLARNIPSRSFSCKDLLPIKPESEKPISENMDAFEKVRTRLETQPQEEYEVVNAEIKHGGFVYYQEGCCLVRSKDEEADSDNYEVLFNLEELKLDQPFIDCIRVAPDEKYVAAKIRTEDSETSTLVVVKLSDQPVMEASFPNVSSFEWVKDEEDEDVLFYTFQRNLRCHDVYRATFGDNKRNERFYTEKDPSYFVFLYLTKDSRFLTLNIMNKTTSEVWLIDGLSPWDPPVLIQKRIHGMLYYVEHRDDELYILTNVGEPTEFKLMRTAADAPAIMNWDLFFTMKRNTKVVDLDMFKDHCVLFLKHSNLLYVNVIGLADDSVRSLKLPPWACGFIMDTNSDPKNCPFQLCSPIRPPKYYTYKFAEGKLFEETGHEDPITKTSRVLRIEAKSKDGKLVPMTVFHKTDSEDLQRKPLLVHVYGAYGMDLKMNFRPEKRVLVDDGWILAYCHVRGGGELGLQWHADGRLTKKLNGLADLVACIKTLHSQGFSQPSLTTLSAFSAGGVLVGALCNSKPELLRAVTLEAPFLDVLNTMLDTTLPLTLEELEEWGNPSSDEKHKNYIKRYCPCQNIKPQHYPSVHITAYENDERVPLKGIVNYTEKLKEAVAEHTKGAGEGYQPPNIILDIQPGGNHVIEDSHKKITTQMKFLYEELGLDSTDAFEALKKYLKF", "test": "purified PREPL inhibitors, PREPL inhibitor project, biochemical, gel-based competitive ABPP, fluorescence, HTS hits (AID 624481)", "conditions": "at 20 µM, stronger effect = higher value", "values": [
      {"smiles": "c1ccc(CNc2nc(-c3ccccn3)nc3ccccc23)cc1", "inhibition": "-89%"},
      {"smiles": "O=C(C1=C[C@@H](c2ccc(Br)cc2)C[C@@H](OCCCCO)O1)N1CCN(Cc2ccc3c(c2)OCO3)CC1", "inhibition": "-47%"},
      {"smiles": "CCOc1ccc(CCNC(=O)c2ccc3c(=O)[nH]c4c(C(=O)NC(C)C)sc(=S)n4c3c2)cc1", "inhibition": "14%"},
      {"smiles": "Cc1ccc2nc3c(cc(C(=O)NCCc4ccccc4)c(=N)n3CCCN3CCOCC3)c(=O)n2c1", "inhibition": "-43%"},
      {"smiles": "CCN(CC)c1ccc(-c2sc(Nc3ccccc3)n[n+]2-c2ccc(F)cc2)cc1", "inhibition": "-94%"},
      {"smiles": "Cc1noc(C)c1S(=O)(=O)Nc1ccc2c(c1)C(=O)N([C@H](C)CO)C[C@H](C)[C@@H](CN(C)C(=O)Nc1ccc(C(F)(F)F)cc1)O2", "inhibition": "-1%"},
      {"smiles": "Cc1ccc(Nc2nc(NCCO)c3ccccc3n2)cc1C", "inhibition": "-33%"},
      {"smiles": "CCN1/C(=C\\c2ccc3ccccc3[n+]2CC)Sc2cc(C)ccc21", "inhibition": "50% (active)"},
      {"smiles": "c1ccc(-c2nc(N3CCCCCC3)c3ccccc3n2)nc1", "inhibition": "-104%"},
      {"smiles": "COc1cccc2cc(C(=O)C3=C(O)C(=O)N(CCN4CCOCC4)C3c3ccc(C(C)(C)C)cc3)oc12", "note": "(configuration not stated)", "inhibition": "-36%"},
      {"smiles": "CC(=O)n1cc([C@@H]2C=C(C(=O)N3CCN(C)CC3)O[C@H](OCc3ccc(CO)cc3)C2)c2ccccc21", "inhibition": "-55%"},
      {"smiles": "CC(C)[C@H](CN1CCC[C@H]1CN1C(N)=NC[C@@H]1Cc1ccccc1)N1C[C@@H](Cc2ccccc2)N(CCc2ccc(Cl)c(Cl)c2)C1=N", "inhibition": "-75%"}
    ]}
  ]
}
